Compound activity (PubChem)
Sampled rows, rich in hits. Any-hit rate of the full collection: about 5%.
VACV mCherry inh – inhibitors of vaccinia virus infection (mCherry reporter signal) | Vaccinia virus mCherry reporter infection, fluorescence | Potency, µM (titrated, usually from 36.5 µM), inactives show at the top dose activity change, negative = inhibition, actives largely listed as inhibitors | actives 0.63% (n = 310,000) | AID 720579; calls by dose curve; tested in A549 cells; also: potency is read from the fitted curve at half-maximal effect; nearly all actives have a fitted effect of over 35% in size
TbPYK inhibitor – T. brucei pyruvate kinase inhibition; TbPYK enzyme, Kinase-Glo Plus ATP luminescence, 45 min; Potency, µM (series often up to 76.8 µM), for the others: at the highest dose activity, negative = inhibition, hits mostly inhibitors; actives 0.12% (n = 410,000); also: potency is read from the fitted curve at half-maximal effect; nearly all actives have a fitted effect of over 50% in size
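Quantitative HTS: titrated library compounds versus trypanosomal pyruvate kinase in TEA buffer (pH 7.2) containing KCl, MgCl2, BSA and Tween-20. Reactions were initiated with ADP, 130 uM final. Kinase-Glo Plus luminescence was read after 45 min at RT.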
VACV Venus inh – vaccinia inhibition (Venus reporter); AID 720580; Vaccinia virus Venus reporter expression, fluorescence; actives 0.46% (n = 330,000); Potency, µM (titrated, usually from 36.5 µM), for the others: at the top dose activity change, negative = inhibition, usual class: inhibitors; calls by dose curve; tested in A549 cells; also: potency is read from the fitted curve at half-maximal effect; nearly all actives have a fitted effect of over 30% in size
LmPK inhibitor – LmPK (Leishmania mexicana) enzyme inhibition. actives 0.37% (n = 290,000). Potency, µM (series often up to 57.5 µM), inactives show top-dose activity change, negative = inhibition, usual class: inhibitors. purified LmPK, Kinase-Glo ATP luminescence, 1 h. AID 1721; also: potency is read from the fitted curve at half-maximal effect
Target sequence (Q27686 whole entry, looked up): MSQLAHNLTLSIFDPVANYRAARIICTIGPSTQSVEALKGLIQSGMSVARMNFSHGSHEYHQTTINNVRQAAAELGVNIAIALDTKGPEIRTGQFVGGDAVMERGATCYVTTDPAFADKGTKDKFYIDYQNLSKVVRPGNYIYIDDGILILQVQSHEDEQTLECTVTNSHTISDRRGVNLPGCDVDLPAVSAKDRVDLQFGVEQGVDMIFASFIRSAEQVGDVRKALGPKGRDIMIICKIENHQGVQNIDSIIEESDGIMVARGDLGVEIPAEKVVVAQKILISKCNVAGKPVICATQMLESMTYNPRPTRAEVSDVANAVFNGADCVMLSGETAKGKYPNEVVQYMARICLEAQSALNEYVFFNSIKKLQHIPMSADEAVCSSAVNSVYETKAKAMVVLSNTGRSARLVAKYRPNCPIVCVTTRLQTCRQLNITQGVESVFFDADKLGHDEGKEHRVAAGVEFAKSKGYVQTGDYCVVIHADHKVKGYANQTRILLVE
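0.1 nM LmPK, 0.5 mM PEP, 0.1 mM ADP; 50 mM imidazole pH 7.2, 7 mM MgCl2, 50 mM KCl; 1 h RT. Kinase-Glo luminescence readout, normalized to no-enzyme (full inhibition) and uninhibited wells.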
HCMV inh – blocks human cytomegalovirus replication; HFF cells, HCMV-luciferase reporter, 72 h; hits give low values; activity change, negative = inhibition, % at 57.5 µM; actives 4.5% (n = 410,000); AID 1259415; in the data active = activity change below about -60%; inconclusive = no clear call, values can overlap the other calls; inactive = above about -39%
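Compounds were evaluated in HFFs infected with an HCMV luciferase reporter virus (MOI 1 PFU/cell). Luciferase in lysates collected 72 h post infection served as the replication measure.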
* hit, by the source's call; i = inactive; ? = inconclusive; . = no result given; + = active, no number; ! = not confirmed by another sample; [ ] = remark or other dose. Unless noted, calls follow the shape of the dose curve; as a rule, active = well fitted curve in the direction sought with a large enough effect; inconclusive = small, poorly fitted or top-dose-only effect, or another doubt; inactive = no such curve, though single readings can be large; an effect the other way counts as inactive or inconclusive. % is scaled to controls: 0 for no effect and ±100 for the full control effect.

SMILES	VACV mCherry inh	TbPYK inhibitor	VACV Venus inh	LmPK inhibitor	HCMV inh
Cc1ccc(C)c2c1cc(C)c1nnc(SCc3ccccn3)n12	.	.	.	2%	29
CCCS(=O)(=O)NCCc1sc2nc(-c3ccc(Cl)cc3)nn2c1C	?	-2%	?	.	-66*
O=C(Nc1ccccc1Cl)NC1(C(=O)NCCCN2CCOCC2)CCCCC1	-4%	4%	-13%	0%	-62*
COc1ccccc1N1CCN(Cc2nnc(-c3ccccc3C)o2)CC1	-18%	0%	-8%	.	10
O=C(Nc1ccc(S(=O)(=O)N2CCCCC2)cc1)C1CCCN(C(=O)c2ccc(Cl)cc2)C1 (stereo unspecified)	?	1%	?	5%	-65*
COc1cc(N(Cc2ccccc2)Cc2ccccc2)c2ncn(C(C)C)c2c1	-18%	0%	-14%	.	-87*
NC(=S)N/N=C1\CC(c2ccc3c(c2)OCCO3)Oc2ccc(F)cc21 (stereo unspecified)	11µM*	-8%	?	-3%	-32
O=C(/C(=C\c1ccccc1)c1nc2ccccc2[nH]1)c1ccc(Cl)cc1	-13%	-6%	-29%	5%	-87*
O=C(Nc1ccccc1)c1cccnc1N1CCOCC1	.	-13%	.	3%	-20
O=C(Nc1cccnc1)c1ccc([N+](=O)[O-])o1	.	-3%	.	1%	-29
COc1ccc(NC(=O)C2Cc3c(-c4ccc(Cl)cc4)ccnc3O2)cn1 (stereo unspecified)	-4%	-2%	-23%	.	-82*
Cc1c(/C=N/NC(=O)C(NC(=O)c2ccc3c(c2)OCO3)C(C)C)c2ccccc2n1C (stereo unspecified)	?	11%	-28%	7%	-80*
CCCC(CCC)C(=O)Nc1cccc(-c2cn3c(n2)SCC3)c1	.	-1%	.	10%	0
Clc1cccc(C2CCN(Cc3nc(COc4ccccc4)no3)C2)c1 (stereo unspecified)	-9%	0%	-5%	-6%	-5
Cc1nn(C)c(C)c1CCC(=O)NC1CC(C)(C)Cc2c1cnn2-c1ccccc1 (stereo unspecified)	-13%	-7%	-15%	-9%	-69*
COc1ccc(CN2C(=O)c3cccnc3C2=O)cc1S(=O)(=O)N1CCCCC1	.	-6%	.	-7%	16
Cc1cc(C)c(NS(=O)(=O)c2cc(-c3onc(C)c3C)ccc2C)c(C)c1	-15%	4%	-16%	.	-62*
N#CCCN(C(=O)COC(=O)c1cccc(S(=O)(=O)N2CCCC2)c1)c1ccc(F)cc1	-4%	-8%	-19%	3%	-75*
Cc1ccc(Cl)cc1N1CCN(CCCNC(=O)c2nnc(Cc3cccc(Cl)c3)o2)CC1	-27%[7.34 µM]	7%	-21%[7.34 µM]	.	-102*
N#CCC(=O)N/N=C/c1ccc(Sc2nc3ccccc3s2)o1	.	4%	.	3%	-99*
COc1cc(C2C(C(=O)Nc3ccccc3C)=C(C)Nc3nc(SCc4cc(C)ccc4C)nn32)ccc1O (stereo unspecified)	?	-5%	?	.	-74*
CCN(C(=O)C(NS(=O)(=O)c1cccc2nsnc12)c1ccccc1)c1ccccc1 (stereo unspecified)	-20%	-3%	-13%	.	-6
CC(C)N1CCc2c(sc(NC(=O)c3ccc(S(=O)(=O)N4CCOCC4)cc3)c2C(N)=O)C1	?	1%	-6%	5%	-8
CCOC(=O)c1ccc(NC(=O)c2nsc3ccccc23)cc1	-7%	5%	-2%	.	-78*
CNC(=O)CSc1nnc(NC(=O)C2CC(=O)N(c3ccccc3OC)C2)s1 (stereo unspecified)	i	?	-16%	-2%	-2
CC(=O)Nc1ccc(-c2csc(NC(=O)C3CCN(S(=O)(=O)c4cccs4)CC3)n2)cc1	0%	-3%	-26%	2%	-69*
CCOc1ccc(S(=O)(=O)N2CCCC(C(=O)NCc3ccncc3)C2)cc1Cl (stereo unspecified)	-2%	6%	-18%	-4%	-31
Cc1ccc(Nc2c(-c3ccccn3)nc3cccc(C)n23)cc1	13µM*	0%	-21%	10%	0
Cc1cccc(NC(c2ccccc2C)c2ccc3ccc(C)nc3c2O)n1 (stereo unspecified)	?	-10%	-16%	.	-39
COc1ccccc1CCNC(=O)C1CCN(c2nnc(-n3cccc3CNc3ccc(C)cc3)s2)CC1	-20%	1%	-11%	.	48
